This note sets out measurements from PubChem BioAssay (EPA / NIEHS).

Common to all, as to details: mRNA level, 48 h; actives raise or lower the signal
Read-out in experiment [1]: adenosine kinase (ADK) gene, ADK (gene 132)
The experiment can be described thus: LTEA_HepaRG_ADK: Life Technologies and Expression Analysis (LTEA) Assay for adenosine kinase (ADK) gene using HepaRG (AID 2283471). The method in brief:
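Read-out is ADK transcript level measured by qRT-PCR and normalised to three housekeeping genes. Cells are human HepaRG, dosed for 48 h at up to 100 uM in 0.5% DMSO. Gain or loss of signal is fitted against DMSO controls.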

Read-out in experiment [2]: Alpha-fetoprotein (AFP) gene, AFP (gene 174)
In words: LTEA_HepaRG_AFP: Life Technologies and Expression Analysis (LTEA) Assay for Alpha-fetoprotein (AFP) gene using HepaRG (AID 2283472). The method in brief:
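AFP transcript measured by TaqMan qRT-PCR with three housekeeping genes for normalization, after 48 h chemical treatment of HepaRG cells (top 100 uM, half-log steps, 0.5% DMSO). Gain or loss fitted against vehicle.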

Read-out in a further experiment: BCL2L11 (gene 10018)
In words: LTEA_HepaRG_BCL2L11: Life Technologies and Expression Analysis (LTEA) Assay for Bcl-2 (BCL2L11) gene using HepaRG (AID 2283473). The method in brief:
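Differentiated human HepaRG cells were exposed 48 h in serum-free induction medium to eight half-log concentrations up to 100 uM in 0.5% DMSO, in duplicate. BCL2L11 mRNA was quantified by TaqMan qRT-PCR, normalized to ACTB, GAPDH and POLR2A; induction or repression fitted versus DMSO.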

Read-out in experiment [3]: Apolipoprotein A-V (APOA5) gene, APOA5 (gene 116519)
The experiment can be described thus: LTEA_HepaRG_APOA5: Life Technologies and Expression Analysis (LTEA) Assay for Apolipoprotein A-V (APOA5) gene using HepaRG (AID 2283474). The essentials: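 Differentiated HepaRG cells in serum-free induction medium, exposed 48 h in duplicate to eight half-log concentrations topping at 100 uM (0.5% DMSO). APOA5 mRNA by Fluidigm TaqMan qRT-PCR, normalized to ACTB, GAPDH and POLR2A; bidirectional fit versus DMSO.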

Read-out in experiment [4]: Apoptosis regulator Bcl-2 (Homo sapiens) (UniProt P10415)
The experiment can be described thus: LTEA_HepaRG_BCL2: Life Technologies and Expression Analysis (LTEA) Assay for Bcl-2 gene using HepaRG (AID 2283475). The method in brief:
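qRT-PCR of BCL2 transcript, normalized to three housekeeping genes (ACTB, GAPDH, POLR2A), after 48 h chemical exposure of HepaRG cells; concentrations top 100 uM with half-log dilutions, 0.5% DMSO vehicle, duplicates; changes up or down fitted relative to vehicle.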

Read-out in experiment [5]: Bcl-2 (BID) gene, BID (gene 637)
The experiment can be described thus: LTEA_HepaRG_BID: Life Technologies and Expression Analysis (LTEA) Assay for Bcl-2 (BID) gene using HepaRG (AID 2283476). The essentials: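 Duplicate 48 h treatments of HepaRG cells in serum-free induction medium spanned 100 uM downward in half-log steps, 0.5% DMSO. Transcript change quantified by qRT-PCR against three housekeeping genes, fitted up or down versus DMSO.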

Read-out in a further experiment: Caspase-3 (Homo sapiens) (UniProt P42574)
In words: LTEA_HepaRG_CASP3: Life Technologies and Expression Analysis (LTEA) Assay for cysteine-aspartic acid protease (CASP3) using HepaRG (AID 2283477). The method in brief: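 Differentiated HepaRG cells, plated 48 h, were treated in duplicate in serum-free induction medium for 48 h with eight half-log concentrations up to 100 uM in 0.5% DMSO. CASP3 mRNA measured by qRT-PCR, normalized to ACTB, GAPDH, POLR2A.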

Read-out in experiment [6]: Cytochrome P450 (CYP24A1), CYP24A1 (gene 1591)
The experiment can be described thus: LTEA_HepaRG_CYP24A1: Life Technologies and Expression Analysis (LTEA) Assay for Cytochrome P450 (CYP24A1) using HepaRG (AID 2283478). The essentials:
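HepaRG cells plated 48 h, then exposed in duplicate in serum-free induction medium for 48 h to 8-point half-log series from 100 uM in 0.5% DMSO. CYP24A1 mRNA by Fluidigm qRT-PCR, normalized to ACTB, GAPDH, POLR2A; bidirectional fit versus DMSO.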

Read-out in experiment [7]: Cytochrome P450 (CYP1A2), CYP1A2 (gene 1544)
The experiment can be described thus: LTEA_HepaRG_CYP1A2: Life Technologies and Expression Analysis (LTEA) Assay for Cytochrome P450 (CYP1A2) using HepaRG (AID 2283479). The method in brief: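 Differentiated human HepaRG cells in serum-free induction medium exposed 48 hours in duplicate to 8 half-log concentrations from 100 uM, 0.5% DMSO. CYP1A2 mRNA quantified by qRT-PCR, normalized to ACTB, GAPDH and POLR2A; bidirectional fitting versus DMSO.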

Read-out in experiment [8]: cysteine-aspartic acid protease (CASP8), CASP8 (gene 841)
The experiment can be described thus: LTEA_HepaRG_CASP8: Life Technologies and Expression Analysis (LTEA) Assay for cysteine-aspartic acid protease (CASP8) using HepaRG (AID 2283480). The essentials:
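qRT-PCR readout of CASP8 mRNA, normalized to three housekeeping genes, after 48 h chemical exposure of HepaRG cells; 8-point half-log series, top 100 uM, 0.5% DMSO vehicle. Bidirectional curve fitting against DMSO baseline.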

Read-out in experiment [9]: Cytochrome P450 (CYP2B6), CYP2B6 (gene 1555)
In words: LTEA_HepaRG_CYP2B6: Life Technologies and Expression Analysis (LTEA) Assay for Cytochrome P450 (CYP2B6) using HepaRG (AID 2283481). The essentials:
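Differentiated human HepaRG cells in serum-free induction medium, dosed in duplicate for 48 h over 8 half-log concentrations topping at 100 uM (0.5% DMSO). CYP2B6 mRNA measured by TaqMan qRT-PCR, normalized to ACTB, GAPDH, POLR2A; bidirectional fit versus DMSO.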

Read-out in experiment [10]: Cytochrome P450 2C19 (Homo sapiens) (UniProt P33261)
In words: LTEA_HepaRG_CYP2C19: Life Technologies and Expression Analysis (LTEA) Assay for CYP2C19 using HepaRG (AID 2283482). The method in brief:
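Differentiated HepaRG cells in serum-free induction medium exposed 48 h in duplicate, 8 concentrations from 100 uM by half-log steps in 0.5% DMSO. CYP2C19 mRNA measured by TaqMan qRT-PCR, normalized to ACTB, GAPDH, POLR2A. Bidirectional fit versus DMSO.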

Read-out in another experiment: CYP2C8 (gene 1558)
In words: LTEA_HepaRG_CYP2C8: Life Technologies and Expression Analysis (LTEA) Assay for CYP2C8 using HepaRG (AID 2283483). The method in brief: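 HepaRG (human liver line), 48 h chemical exposure, 8-pt half-log series from 100 uM, 0.5% DMSO vehicle. Readout: CYP2C8 transcript by qRT-PCR, housekeeping-normalized. Bidirectional fit vs DMSO baseline.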

Read-out in a further experiment: CYP2C9 (gene 1559)
The experiment can be described thus: LTEA_HepaRG_CYP2C9: Life Technologies and Expression Analysis (LTEA) Assay for CYP2C9 using HepaRG (AID 2283484). The essentials:
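HepaRG, 48 h dosing, 8-pt half-log series, top 100 uM, 0.5% DMSO vehicle. Read-out: CYP2C9 transcript by TaqMan qRT-PCR, housekeeping-normalized (ACTB/GAPDH/POLR2A). Gain or loss fitted vs DMSO baseline.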

Read-out in a further experiment: CYP2E1 (gene 1571)
The experiment can be described thus: LTEA_HepaRG_CYP2E1: Life Technologies and Expression Analysis (LTEA) Assay for CYP2E1 using HepaRG (AID 2283485). The method in brief: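 CYP2E1 transcript measured by Fluidigm qRT-PCR against three housekeeping genes in human HepaRG cells treated 48 h (top 100 uM, half-log steps, 0.5% DMSO vehicle). Gain or loss fitted relative to DMSO baseline.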

Read-out in a further experiment: CYP4A11 (gene 1579)
The experiment can be described thus: LTEA_HepaRG_CYP4A11: Life Technologies and Expression Analysis (LTEA) Assay for CYP4A11 using HepaRG (AID 2283486). The essentials:
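Differentiated HepaRG cells, 48 h after plating, exposed in duplicate for 48 h to 8 half-log concentrations up to 100 uM in 0.5% DMSO in serum-free induction medium. CYP4A11 mRNA measured by TaqMan qRT-PCR, normalized to ACTB, GAPDH and POLR2A.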

Read-out in experiment [11]: Cytochrome P450 3A4 (Homo sapiens) (UniProt P08684)
The experiment can be described thus: LTEA_HepaRG_CYP3A4: Life Technologies and Expression Analysis (LTEA) Assay for CYP3A4 using HepaRG (AID 2283487). The essentials: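 HepaRG, 48 h exposure, 8-pt CRC from 100 uM (half-log), 0.5% DMSO, duplicates; serum-free induction medium. Readout: CYP3A4 mRNA, qRT-PCR, ACTB/GAPDH/POLR2A normalization. Bidirectional fit vs DMSO.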

Read-out in experiment [12]: DNA damage-inducible transcript 3 (DDIT3), DDIT3 (gene 1649)
In words: LTEA_HepaRG_DDIT3: Life Technologies and Expression Analysis (LTEA) Assay for DNA damage-inducible transcript 3 (DDIT3) using HepaRG (AID 2283488). The method in brief: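 DDIT3 transcript was quantified by qRT-PCR with ACTB/GAPDH/POLR2A normalization after 48 h chemical treatment of differentiated HepaRG cells in 0.5% DMSO. Dosing was eight-point, half-log, top 100 uM, duplicate wells. Curves fitted bidirectionally versus DMSO.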

Read-out in experiment [13]: Pro-epidermal growth factor (Homo sapiens) (UniProt P01133)
In words: LTEA_HepaRG_EGF: Life Technologies and Expression Analysis (LTEA) Assay for Epidermal growth factor (EGF) using HepaRG (AID 2283489). The essentials: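 HepaRG cells (~100,000/well, 48 h pre-culture) exposed in duplicate for 48 h in serum-free induction medium to 8 half-log concentrations up to 100 uM in 0.5% DMSO. EGF mRNA by qRT-PCR, normalized to ACTB/GAPDH/POLR2A; bidirectional fit versus DMSO.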

Read-out in experiment [14]: Early growth response protein 1 (EGR1) transcription factor, EGR1 (gene 1958)
The experiment can be described thus: LTEA_HepaRG_EGR1: Life Technologies and Expression Analysis (LTEA) Assay for Early growth response protein 1 (EGR1) transcription factor using HepaRG (AID 2283490). The essentials:
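HepaRG, 48 h exposure, 8-pt half-log series from 100 uM, 0.5% DMSO vehicle; EGR1 transcript by TaqMan qRT-PCR (Fluidigm array), housekeeping-normalized; bidirectional fit relative to DMSO baseline.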

Activity calls are given as the source filed them. How the source made its calls: active means hit-call score of the fitted dose curve at least 0.9, where 1 is the maximum; inactive means score below 0.9.

Chain of Cytochrome P450 2C19 (Homo sapiens) (P33261 whole entry, looked up): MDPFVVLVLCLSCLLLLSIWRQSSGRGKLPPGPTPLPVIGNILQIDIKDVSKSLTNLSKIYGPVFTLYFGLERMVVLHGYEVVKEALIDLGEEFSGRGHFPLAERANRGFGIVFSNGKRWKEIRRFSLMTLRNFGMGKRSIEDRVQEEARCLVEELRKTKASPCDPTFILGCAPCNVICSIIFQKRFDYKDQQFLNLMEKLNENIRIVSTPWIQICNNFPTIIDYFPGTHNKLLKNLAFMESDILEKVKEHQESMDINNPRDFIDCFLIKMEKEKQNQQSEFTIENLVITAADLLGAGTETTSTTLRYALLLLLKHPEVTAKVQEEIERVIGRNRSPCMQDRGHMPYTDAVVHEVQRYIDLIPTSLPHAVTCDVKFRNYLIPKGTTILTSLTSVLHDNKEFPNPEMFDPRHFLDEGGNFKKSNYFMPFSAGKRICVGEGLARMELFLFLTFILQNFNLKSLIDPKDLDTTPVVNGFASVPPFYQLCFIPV
Chain of Caspase-3 (Homo sapiens) (P42574 whole entry, looked up): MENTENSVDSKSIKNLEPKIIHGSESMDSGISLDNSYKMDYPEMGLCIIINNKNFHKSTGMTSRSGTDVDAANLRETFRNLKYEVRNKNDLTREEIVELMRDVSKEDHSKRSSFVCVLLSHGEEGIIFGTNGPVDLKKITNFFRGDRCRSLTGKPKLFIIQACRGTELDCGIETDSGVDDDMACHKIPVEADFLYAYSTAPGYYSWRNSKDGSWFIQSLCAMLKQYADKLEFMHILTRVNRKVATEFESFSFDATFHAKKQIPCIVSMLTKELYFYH
Chain of Cytochrome P450 3A4 (Homo sapiens) (P08684 whole entry, looked up): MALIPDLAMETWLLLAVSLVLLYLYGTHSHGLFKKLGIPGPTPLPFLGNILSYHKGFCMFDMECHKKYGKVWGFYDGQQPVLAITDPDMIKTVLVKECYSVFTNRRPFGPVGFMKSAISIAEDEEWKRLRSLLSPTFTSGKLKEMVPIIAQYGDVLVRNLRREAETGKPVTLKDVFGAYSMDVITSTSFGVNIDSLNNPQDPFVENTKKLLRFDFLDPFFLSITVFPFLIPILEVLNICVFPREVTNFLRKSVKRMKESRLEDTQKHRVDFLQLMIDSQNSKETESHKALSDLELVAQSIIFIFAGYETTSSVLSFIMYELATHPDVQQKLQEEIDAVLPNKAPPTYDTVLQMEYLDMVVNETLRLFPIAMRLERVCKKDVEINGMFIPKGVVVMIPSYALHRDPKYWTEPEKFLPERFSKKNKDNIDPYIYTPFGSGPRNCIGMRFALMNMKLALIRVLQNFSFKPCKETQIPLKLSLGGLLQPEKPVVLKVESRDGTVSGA
Chain of Apoptosis regulator Bcl-2 (Homo sapiens) (P10415 whole entry, looked up): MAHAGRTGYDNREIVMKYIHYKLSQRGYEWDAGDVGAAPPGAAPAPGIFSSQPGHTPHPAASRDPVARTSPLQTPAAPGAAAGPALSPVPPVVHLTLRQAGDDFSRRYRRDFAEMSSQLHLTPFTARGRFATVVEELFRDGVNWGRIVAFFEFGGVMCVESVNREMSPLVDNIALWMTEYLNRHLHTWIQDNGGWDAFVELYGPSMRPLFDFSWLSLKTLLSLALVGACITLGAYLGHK

`OC1CCC(C2CCCCC2)CC1` (stereo not given): the outcome (in experiment [1]; in [2]; with BCL2L11 (gene 10018); in experiment [3]; in [4]; in experiment [5]) was inactive. Besides, the molecule was called inactive (in the experiment with Caspase-3 (Homo sapiens); in experiment [6]; in experiment [7]; in experiment [8]; in experiment [9]; in experiment [10]). Further, the call (with CYP2C8 (gene 1558); with CYP2C9 (gene 1559); with CYP2E1 (gene 1571); with CYP4A11 (gene 1579); in experiment [11]; in experiment [12]) was inactive. The molecule was classed as inactive in experiment [13] and in experiment [14].

In general, AC50 refers to the midpoint of the concentration-response curve, whichever way the signal moves. As to `CC(=O)NC1(c2cccc(F)c2)CCN(CC[C@@]2(c3ccc(Cl)c(Cl)c3)CN(c3ccccc3)C(=O)CO2)CC1`, the outcome (in experiment [1]; in experiment [3]; in [4]; in experiment [5]; with Caspase-3 (Homo sapiens); in [6]) was inactive. For the same molecule, the molecule was classed as inactive (in experiment [7]; in experiment [8]; in [9]; in experiment [10]; in the experiment with CYP2C8 (gene 1558); with CYP2C9 (gene 1559)). For the same molecule, in experiment [13], the molecule was called inactive. Further, the AC50 in experiment [2] was 13.1 µM (active); in the experiment with BCL2L11 (gene 10018), 59.6 µM (active); with CYP2E1 (gene 1571), 11 µM (active); with CYP4A11 (gene 1579), 13.1 µM (active); in [11], 3.67 µM (active); in experiment [12] it was 41.5 µM (active). Also, in [14], the AC50 is 72.4 µM (active).

Turning to `O=C(O)c1ccccc1C(c1ccc(O)cc1)c1ccc(O)cc1`, the call (in experiment [1]; in experiment [2]; with BCL2L11 (gene 10018); in [3]; in experiment [4]; in experiment [5]) was inactive. The molecule was called inactive (with Caspase-3 (Homo sapiens); in experiment [6]; in experiment [7]; in [8]; in experiment [10]; with CYP2C8 (gene 1558)). The molecule was called inactive (in the experiment with CYP2C9 (gene 1559); with CYP2E1 (gene 1571); with CYP4A11 (gene 1579); in experiment [11]; in [12]; in experiment [13]). Also, in experiment [14], the outcome was inactive. Moreover, the concentration at half-maximal activity (AC50) in experiment [9] was 3.65 µM (active).
